The term viability denotes the share of living cells, or the viability signal relative to a control. As a reminder, the inhibition is the relative decrease from the control value, in per cent. As usually defined, the AC50 is the midpoint of the concentration-response curve, whichever way the signal moves.

Assay [1] is described as follows: P. berghei load reduction in hepatocytes – cell-based, HepG2, luciferase luminescence, HepG2 viability, primary screen (AID 624349; in the data active = parasite load remaining mostly below about 12%, no sharp cut-off; inactive = mostly above about 10%;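 note: 100% = mean of DMSO negative control wells on the same plate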). To be noted: P. berghei liver stage in HepG2, luciferase luminescence, concentration not given here; parasite load remaining: stronger effect = lower value; viability: measured here: HepG2 viability without parasites.
The target in assay [2] is 6-phosphogluconate dehydrogenase, decarboxylating (Homo sapiens) (UniProt P52209). In words: inhibition of human phosphogluconate dehydrogenase – biochemical, recombinant enzyme, NADPH absorbance, primary screen (AID 1159550;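 active = at least 20% inhibition of 6-phosphogluconate dehydrogenase activity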). To be noted: recombinant 6PGD, NADPH absorbance 341 nm; at 10 µM; stronger effect = higher value.
Assay [3] in a line: viability loss with induced miR-34 in A549 – imaging, A549 dox-inducible miR-34, nuclei and caspase counts, primary screen (AID 1347080). To be noted: A549 miR-34 inducible, Hoechst nuclei count, 48 h.
The nature of assay [4]: MELAS cybrid and Rieske KO viability enhancers – cell-based, MELAS cybrids, Rieske KO mouse fibroblasts, CellTiter-Glo, primary screen (AID 1508586;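 active = mean z-score across replicates of 1.96 or higher in either the MELAS or the Rieske mutant cell line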;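 note: z relative to plate mean and SD of compound and empty wells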). To be noted: low glucose. In general terms: ATP-based viability assays read luminescence as a measure of living cells.
In assay [5] the target is NAD(+) hydrolase SARM1 (Homo sapiens) (UniProt Q6SZW1). In words: blocking NAD cleavage by SARM1 SAM-TIR – cell lysate, NAD-Glo luminescence (AID 1508614;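 active = compound whose remaining NAD level is above about 45 nM, limit read from the data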;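 note: higher remaining NAD means stronger inhibition of SARM1 NADase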). The settings on record: SAM-TIR HEK293T lysate NADase, at 1 µM, stronger effect = higher value.
Assay [6] concerns the target Mitogen-activated protein kinase 7 (Homo sapiens) (UniProt Q13164). In words: Gal4-ERK5 driven luciferase induction – cell-based, HTS, primary screen (AID 1508626;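 active = luciferase signal above three times the same-plate solvent-only control wells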;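 note: luciferase driven by Gal4-ERK5 fusion binding five Gal4 sites before minimal TATA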). To be noted: HeLa Gal4-ERK5 transactivation, 18 h, at 5 µM, stronger effect = higher value.
Assay [7] can be described thus: galactose survival enhancers in mitochondrial complex I cybrids – cell-based, galactose medium, ATP luminescence, primary screen (AID 1645843;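 active = z-score of at least 1.8 in each of two replicates, scored against plate mean and spread of sample wells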;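 note: positive z means more ATP and so rescue of galactose-driven cybrid death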). To be noted: complex I mutant cybrid cells, 72 h, stronger effect = higher value.
Assay [8] in a line: viability loss in pontine glioma line – cell-based, SU-DIPG-XIII, MIPE4.0, CellTiter-Glo, qHTS, dose response (AID 1347061; cut-off not given, nearly all actives have AC50 up to about 37 µM;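 note: cells exposed to compound for 48 hours before readout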). The settings on record: CellTiter-Glo ATP luminescence.
Assay [9] in a line: viability loss in pontine glioma line – cell-based, SU-DIPG-IV, MIPE4.0, CellTiter-Glo, qHTS, dose response (AID 1347063; cut-off not given, nearly all actives have AC50 up to about 30 µM;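 note: compound exposure lasted 48 hours before the viability readout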). The settings on record: CellTiter-Glo ATP luminescence.
Assay [10] can be described thus: viability loss in pontine glioma line – cell-based, SU-DIPG-XXV, MIPE5.0, CellTiter-Glo, qHTS, dose response (AID 1347065; cut-off not given, nearly all actives have AC50 up to about 26 µM;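 note: cells exposed to compound for 48 hours before ATP readout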). The settings on record: CellTiter-Glo ATP luminescence.
The nature of assay [11]: growth inhibition of DIPG cells – cell-based, MIPE5.0 library, qHTS (AID 1347068; cut-off not given, nearly all actives have IC50 up to about 30 µM). To be noted: SU-DIPG-XXV viability. Background: In qHTS, concentration-response curves come from the screen itself.
Setting [12] is: stronger effect = lower value, cell number ratio, induced over uninduced.
Setting [13] is: measured here: relative caspase fold change +Dox/-Dox.
Setting [14] is: measured here: total cells with miR-34 induction, stronger effect = lower value.
Setting [15] is: measured here: total cells without miR-34 induction.

Values joined by “and” are separate entries in the source; they are usually repeats but may differ in a detail not shown here. Equal entries are not always repeated. Results filed as inconclusive are left out. Active and inactive are the calls of the source.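 Rule for the calls, unless noted: active = compounds whose cell count with miR-34 switched on is under 0.7 times the count with it off; inactive = the rest.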

Sequence of Mitogen-activated protein kinase 7 (Homo sapiens) (Q13164 whole entry, looked up, the tested form may be a part): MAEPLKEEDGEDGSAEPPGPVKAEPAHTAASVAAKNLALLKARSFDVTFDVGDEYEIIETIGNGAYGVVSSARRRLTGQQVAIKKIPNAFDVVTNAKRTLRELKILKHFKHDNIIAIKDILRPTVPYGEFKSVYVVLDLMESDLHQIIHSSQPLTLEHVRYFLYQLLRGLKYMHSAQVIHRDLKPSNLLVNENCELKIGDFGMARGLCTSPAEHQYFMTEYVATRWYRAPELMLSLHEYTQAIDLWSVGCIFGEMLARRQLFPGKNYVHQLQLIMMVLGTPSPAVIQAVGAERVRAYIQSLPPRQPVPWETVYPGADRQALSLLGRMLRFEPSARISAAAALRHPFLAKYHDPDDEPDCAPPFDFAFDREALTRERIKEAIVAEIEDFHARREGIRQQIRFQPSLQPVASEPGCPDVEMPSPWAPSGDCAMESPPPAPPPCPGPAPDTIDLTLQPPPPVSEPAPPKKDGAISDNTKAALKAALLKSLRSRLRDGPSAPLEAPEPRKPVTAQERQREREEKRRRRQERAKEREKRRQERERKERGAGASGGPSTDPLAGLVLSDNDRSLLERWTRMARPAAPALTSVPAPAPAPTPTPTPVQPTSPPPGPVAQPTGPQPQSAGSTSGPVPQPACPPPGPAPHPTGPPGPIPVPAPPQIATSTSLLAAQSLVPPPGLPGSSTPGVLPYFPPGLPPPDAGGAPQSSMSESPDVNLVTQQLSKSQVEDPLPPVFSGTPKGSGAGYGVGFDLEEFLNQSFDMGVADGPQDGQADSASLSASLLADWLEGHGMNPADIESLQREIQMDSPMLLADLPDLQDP
Sequence of 6-phosphogluconate dehydrogenase, decarboxylating (Homo sapiens) (P52209 whole entry, looked up): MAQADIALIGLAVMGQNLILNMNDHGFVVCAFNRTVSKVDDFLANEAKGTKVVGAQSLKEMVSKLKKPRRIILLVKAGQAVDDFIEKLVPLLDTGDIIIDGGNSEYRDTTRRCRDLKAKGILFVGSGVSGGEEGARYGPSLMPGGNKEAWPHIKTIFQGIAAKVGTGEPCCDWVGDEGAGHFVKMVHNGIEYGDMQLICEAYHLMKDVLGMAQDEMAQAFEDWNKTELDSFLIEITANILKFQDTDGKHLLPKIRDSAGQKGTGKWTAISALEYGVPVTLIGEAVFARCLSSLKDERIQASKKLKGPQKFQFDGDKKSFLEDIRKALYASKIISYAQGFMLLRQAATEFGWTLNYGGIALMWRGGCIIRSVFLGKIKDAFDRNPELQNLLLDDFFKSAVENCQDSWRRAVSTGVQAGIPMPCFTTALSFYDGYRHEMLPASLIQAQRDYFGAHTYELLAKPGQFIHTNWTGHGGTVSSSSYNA
Sequence of NAD(+) hydrolase SARM1 (Homo sapiens) (Q6SZW1 whole entry, looked up, the tested form may be a part): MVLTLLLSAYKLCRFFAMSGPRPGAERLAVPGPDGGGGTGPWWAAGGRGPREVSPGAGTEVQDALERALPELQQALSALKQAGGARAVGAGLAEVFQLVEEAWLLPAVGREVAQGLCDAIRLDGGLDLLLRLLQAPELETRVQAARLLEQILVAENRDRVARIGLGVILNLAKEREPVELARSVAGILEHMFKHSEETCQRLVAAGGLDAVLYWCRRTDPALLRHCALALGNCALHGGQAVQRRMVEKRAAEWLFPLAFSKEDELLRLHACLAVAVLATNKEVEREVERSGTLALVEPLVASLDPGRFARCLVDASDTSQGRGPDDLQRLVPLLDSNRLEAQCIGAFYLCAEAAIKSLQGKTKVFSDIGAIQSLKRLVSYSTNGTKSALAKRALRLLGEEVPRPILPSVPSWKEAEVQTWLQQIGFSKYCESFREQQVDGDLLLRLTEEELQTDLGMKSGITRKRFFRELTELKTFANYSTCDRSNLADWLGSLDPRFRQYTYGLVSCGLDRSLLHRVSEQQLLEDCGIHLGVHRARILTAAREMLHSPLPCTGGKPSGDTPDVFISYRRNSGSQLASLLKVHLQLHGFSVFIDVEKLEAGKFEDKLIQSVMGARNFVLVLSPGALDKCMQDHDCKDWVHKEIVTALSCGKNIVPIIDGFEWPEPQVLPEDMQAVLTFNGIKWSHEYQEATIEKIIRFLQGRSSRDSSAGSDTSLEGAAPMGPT

Turning to `CC(=O)O[C@H]1C(=O)[C@@]2(C)[C@H]([C@H](OC(=O)c3ccccc3)[C@]3(O)C[C@H](OC(=O)[C@H](O)[C@@H](NC(=O)c4ccccc4)c4ccccc4)C(C)=C1C3(C)C)[C@]1(OC(C)=O)CO[C@@H]1C[C@@H]2O`, the parasite load remaining in assay [1] is 52.9% (inactive) and 35% (inactive). In addition, the viability in assay [1] was 43.2% and 79%. Moreover, in assay [2], the inhibition is 17.9% (inactive). Moreover, the fold change in assay [3] (setting [12]) was 0.873 (inactive) and 1.02 (inactive); in assay [3] (setting [13]), 1.16 and 1.19. In addition, the cell count is 1550 and 2180 in assay [3] (setting [14]); 1780 and 2140 in assay [3] (setting [15]). Further, the z-score in assay [4] (MELAS cybrid survival, CellTiter-Glo 48 h, stronger effect = higher value) was -1.19 (inactive) and -2.08 (inactive); in [4] (Rieske KO mouse fibroblast survival, CellTiter-Glo 72 h), 0.25 and 0.578; in assay [7], -0.295 (inactive). The remaining NAD in assay [5] is 10 nM (inactive). In addition, the luciferase signal in assay [6] is 36 AU (inactive).

Regarding `C[C@H]1[C@H](C)CC[C@]2(C(=O)O)CC[C@]3(C)C(=CC[C@@H]4[C@@]5(C)CC[C@H](O)C(C)(C)[C@@H]5CC[C@]43C)[C@H]12`, the parasite load remaining in [1] was 32.3% (inactive). In addition, the viability in assay [1] was 73.8%. In assay [2], the inhibition is 14.7% (inactive). For the same molecule, the result in [8] and in assay [11] was inactive. The concentration at half-maximal activity (AC50) in assay [9] is 42.9 µM (active); in assay [10], 18.6 µM (active). Also, the fold change was 0.941 (inactive) in assay [3] (setting [12]) and 1.58 in [3] (setting [13]). The cell count was determined as 8760 in assay [3] (setting [14]) and 9310 in assay [3] (setting [15]). In assay [6], the luciferase signal is 40 AU (inactive).

(Values after PubChem BioAssay.)
